Results reported in PubChem BioAssay (EPA / NIEHS).
Active and inactive are the calls of the source. How the source made its calls: active means hit-call score of the fitted dose curve at least 0.9, where 1 is the maximum; inactive means score below 0.9.

Experiment: ATG_TGFb_CIS: Attagene CIS-FACTORIAL HepG2 Assay for human Transforming Growth Factor (TGF) (AID 2282967)
Conditions: HepG2 Attagene CIS TGFb reporter, mRNA transcription; actives raise or lower the signal
Method: ATG_CIS is a cell-based, multiplexed-readout assay that uses HepG2, a human liver cell line, with measurements taken at 24 hours after chemical dosing in a 24-well plate.ATG_TGFb_CIS is one of 52 assay component(s) measured or calculated from the ATG_CIS assay. It is designed to make measurements of mRNA induction, a form of inducible reporter, as detected with fluorescence intensity signals by Reverse transcription polymerase chain reaction (RT-PCR) and Capillary electrophoresis technology.Data from the assay component ATG_TGFb_CIS was analyzed into 1 assay endpoint. This assay endpoint, ATG_TGFb_CIS, was analyzed with bidirectional fitting relative to DMSO as the negative control and baseline of activity. Using a type of inducible reporter, measures of mRNA for gain or loss-of-signal activity can be used to understand the reporter gene at the transcription factor-level as they relate to the gene TGFB1. Furthermore, this assay endpoint can be referred to as a primary readout, because this assay has produced multiple assay endpoints where this one serves a reporter gene function. To generalize the intended target to other relatable targets, this assay endpoint is annotated to the growth factor intended target family, where the subfamily is transforming growth factor beta.
Human liver HepG2 cells are transiently transfected with multiple reporter transcription units (MRTUs) in 6-well plates using FuGene 6 reagent (Roche; 3 ml FuGene/1 mg DNA). The MRTU constructs are regulated by a cis-regulating element (promoter). […] A major difference between the CIS and TRANS system is that in CIS activities of endogenous TFs are measured, whereas the TRANS assay evaluates changes in activities of exogenous, chimeric NR-Gal4 proteins. […] At the end of 24 hour incubation, total RNA was isolated using TriZol reagent (Invitrogen). The isolated RNA is then reverse-transcribed using oligo(dT) primer and Mo-MLV reverse transcriptase (Invitrogen) with DNAse I (Ambion) treatment for 30 min. The one-tenth of the produced cDNA was amplified by PCR using Taq DNA polymerase (Invitrogen) and two reporter sequence-specific primers. The PCR products were fluorescently labeled by primer extension with 6-arboxyfluorescein (6-FAM) 5'-labeled reporter sequence-specific primer (2 min at 95 C, 20 s at 68 C and 10 min at 72 C) and these products were digested with 5U of HpaI (New England Biolabs) for 2h at 37 C. The fragments were purified using Qiaquick PCR columns (Qiagen), analyzed on an ABI 3130xL genetic analyzer (Applied Biosystems) with peak positions identified by using a set of X-rhodamine (ROX)-labeled MapMarker1000 molecular weight standards (BioVentures). The raw capillary electrophoresis data was processed using Attagraph software (Attagene).

| Compound | outcome | AC50 |
| --- | --- | --- |
| CC(=O)c1ccc(S(=O)(=O)NC(=O)NC2CCCCC2)cc1 | inactive | – |
| C=CCCCCCCCCO | inactive | – |
| CCCC(C)C(=O)OCC (stereo not given) | inactive | – |
| O=S(=O)(O)c1ccc(N=Nc2c(O)ccc3ccccc23)cc1 | inactive | – |
| CCCC=C(C=O)CC | inactive | – |
| CCN(CC)c1cccc(C)c1 | inactive | – |
| CCCCOC(=O)C(C)CC (stereo not given) | inactive | – |
| C=CCOC(=O)c1ccc(C(=O)OCC=C)c(C(=O)OCC=C)c1 | inactive | – |
| C=C(C)OC(C)=O | inactive | – |
| Cc1c(O)cccc1O | inactive | – |
| COc1ccc(-c2coc3cc(O)cc(O)c3c2=O)cc1 | inactive | – |
| CCOC(=O)CC(=O)c1ccccc1 | inactive | – |
| CCCCCCCCCCCCCCCCCCOS(=O)(=O)O | inactive | – |
| COC(=O)C=Cc1ccccc1 | inactive | – |
| C=CC(=O)OCCCCCCCCCC | inactive | – |
| CCc1occc(=O)c1O | inactive | – |
| C[Si](C)(C)N[Si](C)(C)C | inactive | – |
| CCCCC1C(=O)N(c2ccccc2)N(c2ccccc2)C1=O | inactive | – |
| C[Si]1(C)O[Si](C)(C)O[Si](C)(C)O[Si](C)(C)O[Si](C)(C)O1 | inactive | – |
| CC(=O)/C=C/C1C(C)=CCCC1(C)C (stereo not given) | inactive | – |

| Compound | outcome | AC50 |
| --- | --- | --- |
| C=C(C)C1CC=C(C)CC1 (stereo not given) | inactive | – |
| Cc1c[nH]c(=O)[nH]c1=O | inactive | – |
| Cc1cc(=O)[nH]c(=O)[nH]1 | inactive | – |
| Nc1ccc(Cl)c(N)c1 | inactive | – |
| CCCCCCCC(=O)OCC | inactive | – |
| CO[Si](C)(C)OC | inactive | – |
| CN(C)c1ccc2nc3ccc(=[N+](C)C)cc-3sc2c1 | inactive | – |
| CCCC/C=C/C=C\C=O | inactive | – |
| CCC1(C)C(=O)N(Cl)C(=O)N1Cl (stereo not given) | inactive | – |
| CC(C)C(=O)OCCc1ccccc1 | inactive | – |
| CCc1cccc(C)c1N(C(=O)CS(=O)(=O)O)C(C)COC (stereo not given) | inactive | – |
| C=CC(=O)O[C@H]1C[C@@H]2CC[C@@]1(C)C2(C)C | inactive | – |
| CCCCC/C=C\C/C=C\CCCCCCCC(=O)O | inactive | – |
| CC1=CC=C(C(C)C)CC1 | inactive | – |
| CCCc1ccc(O)c(OC)c1 | inactive | – |
| O=C(O)C1CCC(C(=O)O)CC1 (stereo not given) | inactive | – |
| CC(C)CO | – | 224 nM (active) |
| Cn1cccc1 | inactive | – |
| Oc1ccccc1Cc1ccccc1O | inactive | – |
| CC(C)CCCCCOC(=O)CS | inactive | – |
